{"source": "the supplement of paper PMC11219838", "data": [{"test_system": "Caenorhabditis elegans L1 (N2)", "assay": "survival and reproduction score of C. elegans L1 (0: 0-10 living worms, 1: 11-20, 2: 21-50, 3: >50, 4: overgrown) (score 0-4); higher = more worms, less nematicidal, active = 1 or less; extreme values may be limits of the assay", "settings": "60 µM; 6 days; temperature: 20 °C", "in_short": "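Each 96-well well received about 20 synchronized N2 L1 worms of C. elegans, E. coli HB101 and liquid NGM, plus compound pinned to 60 µM final (0.6% v/v DMSO). Sealed plates were incubated with shaking at 200 rpm, 20 °C, for 6 days. Survival and reproduction were rated under a dissection microscope as an ordinal score of living worms per well, averaged across biological replicates. The scale spanned 0 (0–10 worms) to 4 (overgrown, starved), and there were two replicates.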", "values": [{"smiles": "COc1ccccc1-c1nnc(SCC(=O)Nc2ccc(C)cc2)o1", "survival and reproduction score": "4 (inactive)"}, {"smiles": "c1coc(-c2nnc(-c3ccco3)o2)c1", "survival and reproduction score": "4 (inactive)"}, {"smiles": "CCSc1nnc(-c2ccc(Cl)cc2Cl)o1", "survival and reproduction score": "0 (active)"}, {"smiles": "Clc1cccc(-c2nc(-c3ccccc3Cl)no2)c1", "survival and reproduction score": "4 (inactive)"}, {"smiles": "COc1nc2ccc(C)cc2cc1-c1noc(-c2ccncc2)n1", "survival and reproduction score": "4 (inactive)"}, {"smiles": "Cc1ccc(-c2noc(-c3ccc(Br)o3)n2)s1", "survival and reproduction score": "0 (active)"}, {"smiles": "CCOC(=O)c1c(NC(=O)CSc2nnc(-c3ccc(Cl)cc3)o2)sc(C)c1C", "survival and reproduction score": "4 (inactive)"}, {"smiles": "CCCc1ccc(-c2nc(-c3ccc(F)cc3)no2)cc1", "survival and reproduction score": "1.5 (inactive)"}, {"smiles": "Fc1ccc(-c2noc(COc3ccccc3)n2)cc1", "survival and reproduction score": "3.5 (inactive)"}, {"smiles": "Cc1ccc(-c2noc(-c3cc(C)cc(C)c3)n2)cc1", "survival and reproduction score": "4 (inactive)"}, {"smiles": "COc1cccc(-c2noc(COc3ccc(C)c(C)c3)n2)c1", "survival and reproduction score": "4 (inactive)"}, {"smiles": "COc1ccc(-c2noc(COc3ccc(C)cc3C)n2)cc1", "survival and reproduction score": "4 (inactive)"}, {"smiles": "C=C(C)COc1ccc(-c2nc(-c3cccnc3)no2)cc1", "survival and reproduction score": "3 (inactive)"}, {"smiles": "Cc1cc(OCc2nc(-c3ccccc3)no2)ccc1Cl", "survival and reproduction score": "4 (inactive)"}, {"smiles": "Cc1ccoc1-c1nnc(-c2ccco2)o1", "survival and reproduction score": "3.5 (inactive)"}, {"smiles": "Cc1cc(C)c(C)c(OCc2nc(-c3ccccc3)no2)c1", "survival and reproduction score": "4 (inactive)"}, {"smiles": "Cc1ccc(OCc2nc(-c3ccc(Cl)cc3)no2)cc1", "survival and reproduction score": "4 (inactive)"}, {"smiles": "COc1nc(-c2ccc(Cl)cc2)ccc1-c1noc(C)n1", "survival and reproduction score": "4 (inactive)"}, {"smiles": "O=C(CSc1nnc(-c2ccccc2)o1)Nc1ccccc1C(F)(F)F", "survival and reproduction score": "4 (inactive)"}, {"smiles": "COc1cccc(-c2noc(CSc3ccc(Cl)cc3)n2)c1", "survival and reproduction score": "4 (inactive)"}, {"smiles": "Cc1ccc(C(=O)CSc2nnc(-c3ccco3)o2)o1", "survival and reproduction score": "4 (inactive)"}, {"smiles": "Cc1ccc(-c2nc(-c3ccncc3)no2)c(Cl)c1", "survival and reproduction score": "2 (inactive)"}, {"smiles": "Fc1cccc(Cl)c1CSc1nnc(-c2ccccc2)o1", "survival and reproduction score": "4 (inactive)"}, {"smiles": "Cc1ccc(C)c(OCc2nc(-c3ccccc3Cl)no2)c1", "survival and reproduction score": "4 (inactive)"}, {"smiles": "Cc1ccc(-c2nc(-c3ccccc3)no2)cc1C", "survival and reproduction score": "4 (inactive)"}, {"smiles": "COc1cccc(-c2noc(-c3ccc(Cl)cc3)n2)c1", "survival and reproduction score": "3 (inactive)"}, {"smiles": "O=C(CSc1nnc(-c2ccc(Cl)cc2)o1)c1ccccc1", "survival and reproduction score": "4 (inactive)"}, {"smiles": "Cc1cccc(NC(=O)CSc2nnc(-c3ccncc3)o2)c1C", "survival and reproduction score": "4 (inactive)"}, {"smiles": "Cc1ccc(-c2nc(-c3ccc(F)cc3)no2)cc1", "survival and reproduction score": "0 (active)"}, {"smiles": "Clc1ccc(OCc2nc(-c3ccccc3)no2)c(Cl)c1", "survival and reproduction score": "0 (active)"}, {"smiles": "Ic1ccc(-c2nc(-c3cccnc3)no2)cc1", "survival and reproduction score": "0 (active)"}, {"smiles": "CCn1c(SCc2nc(-c3ccccc3)no2)nc2ccccc21", "survival and reproduction score": "4 (inactive)"}, {"smiles": "CC(C)(C)C(=O)Nc1ccccc1-c1nc(-c2ccncc2)no1", "survival and reproduction score": "4 (inactive)"}, {"smiles": "CCOc1cc(-c2nc(-c3ccc(C)nc3OCC)no2)cc(OCC)c1OCC", "survival and reproduction score": "4 (inactive)"}, {"smiles": "O=C(c1ccccc1-c1nc(-c2ccc(Cl)cc2)no1)N1CCCCC1", "survival and reproduction score": "4 (inactive)"}, {"smiles": "COc1ccc(-c2nnc(SCC(=O)Nc3ccc(Cl)cc3Cl)o2)cc1", "survival and reproduction score": "2 (inactive)"}, {"smiles": "Cc1cc(C)c(OCc2nc(-c3ccncc3)no2)c(C)c1", "survival and reproduction score": "4 (inactive)"}, {"smiles": "O=S(=O)(CCC(F)=C(F)F)c1ncc(Cl)s1", "note": "[fluensulfone]", "survival and reproduction score": "4 (inactive)"}, {"smiles": "Cc1ccc(-c2noc(COc3cccc(C)c3)n2)cc1", "survival and reproduction score": "4 (inactive)"}]}]}
